Source: PubChem BioAssay (EPA / NIEHS)
Several values for one entry are separate records, joined by “and”; a condition that tells them apart may be missing. Equal entries are not always repeated. Some compounds were tested as several samples or in several runs, with calls that do not always agree. Activity calls are given as the source filed them. Rule for the calls: active = hit-call score of the fitted dose curve at least 0.9, where 1 is the maximum; inactive = score below 0.9.

Tests used:
[1] = read-out: Interleukin-1 alpha (IL1a), IL1A (gene 3552); assay: BSK_KF3CT_IL1a: BioMAP Diversity Plus: KF3CT Assay for Interleukin-1 alpha (IL1a) Biomarker Activity (AID 2283070); conditions: primary human keratinocytes with fibroblasts; actives raise or lower the signal
Outline: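 Human keratinocyte plus foreskin fibroblast primary co-culture, sampled 24 h after chemical dosing. IL-1a measured by ELISA; responses fitted bidirectionally against DMSO baseline (negative control), so gain or loss of signal both count.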

[2] = read-out: TIMP metallopeptidase inhibitor 2 (TIMP2), TIMP2 (gene 7077); assay: BSK_KF3CT_TIMP2: BioMAP Diversity Plus: KF3CT Assay for TIMP metallopeptidase inhibitor 2 (TIMP2) Biomarker Activity (AID 2283071); conditions: primary human keratinocytes with fibroblasts; actives raise or lower the signal
Outline: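 Co-culture of human primary keratinocytes and foreskin fibroblasts, measured 24 h after chemical dosing. TIMP-2 quantified by ELISA and fitted in both directions relative to DMSO. Cytotoxicity checked in parallel cultures by SRB total-protein staining.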

[3] = read-out: Transforming growth factor beta 1 (TGFb1), TGFB1 (gene 7040); assay: BSK_KF3CT_TGFb1: BioMAP Diversity Plus: KF3CT Assay for Transforming growth factor beta 1 (TGFb1) Biomarker Activity (AID 2283072); conditions: primary human keratinocytes with fibroblasts; actives raise or lower the signal
Outline: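 Human keratinocyte/foreskin fibroblast co-culture; TGF-b1 measured by ELISA 24 h after dosing, fitted bidirectionally versus DMSO. Cytotoxicity checked in parallel cultures by total protein (SRB staining, 560 nm).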

[4] = read-out: C-C motif chemokine 2 (Homo sapiens) (UniProt P13500); assay: BSK_KF3CT_MCP1: BioMAP Diversity Plus: KF3CT Assay for Monocyte Chemoattractant Protein 1 (MCP1/CCL2) Biomarker Activity (AID 2283073); conditions: primary human keratinocytes with fibroblasts; actives raise or lower the signal
Outline: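 ELISA read-out of MCP-1, 24 h post-dose, in primary human skin keratinocytes co-cultured with fibroblasts. Parallel SRB staining monitors cytotoxicity; changes fitted both directions relative to DMSO.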

[5] = read-out: Matrix Metallopeptidase 9 (MMP9), MMP9 (gene 4318); assay: BSK_KF3CT_MMP9: BioMAP Diversity Plus: KF3CT Assay for Matrix Metallopeptidase 9 (MMP9) Biomarker Activity (AID 2283074); conditions: primary human keratinocytes with fibroblasts; actives raise or lower the signal;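 for AC50: MMP9 protein level quantified by ELISA in the co-culture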
Outline: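 Keratinocyte plus foreskin fibroblast human primary skin co-culture was dosed with chemical and MMP-9 was quantified by ELISA 24 h later. Bidirectional curve fitting used DMSO as negative control and activity baseline.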

[6] = read-out: urokinase plasminogen activator (uPA), PLAU (gene 5328); assay: BSK_KF3CT_uPA: BioMAP Diversity Plus: KF3CT Assay for urokinase plasminogen activator (uPA) Biomarker Activity (AID 2283075); conditions: primary human keratinocytes with fibroblasts; actives raise or lower the signal
Outline: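 Human keratinocyte plus foreskin fibroblast primary co-culture exposed to chemical for 24 h. uPA levels were quantified by ELISA, and activity was fitted bidirectionally against a DMSO negative-control baseline.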

CD40, CD40 (gene 958) = assay: BSK_LPS_CD40: BioMAP Diversity Plus: LPS Assay for CD40 Biomarker Activity (AID 2283076); conditions: primary human HUVEC with PBMC; actives raise or lower the signal
Outline: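 In the LPS system of human endothelial cells with peripheral blood mononuclear cells, CD40 levels were read by ELISA 24 h post-treatment. Signal changes in either direction were fitted against the DMSO baseline, with parallel SRB protein staining.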

[7] = read-out: E-selectin (Homo sapiens) (UniProt P16581); assay: BSK_LPS_Eselectin: BioMAP Diversity Plus: LPS Assay for Eselectin Biomarker Activity (AID 2283077); conditions: primary human HUVEC with PBMC; actives raise or lower the signal
Outline: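 E-selectin ELISA on LPS-stimulated endothelial cell/PBMC co-cultures, read 24 h post-treatment; gains and losses fitted against DMSO. Parallel SRB staining (0.1% SRB after 10% TCA fixation, 560 nm) flags overt cytotoxicity.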

[8] = read-out: Interleukin-8 (IL8), CXCL8 (gene 3576); assay: BSK_LPS_IL8: BioMAP Diversity Plus: LPS Assay for Interleukin-8 (IL8) Biomarker Activity (AID 2283078); conditions: primary human HUVEC with PBMC; actives raise or lower the signal
Outline: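 ELISA read-out of IL-8 after 24 h chemical treatment of LPS-activated endothelial/PBMC human primary co-cultures. Changes either up or down relative to DMSO; overt cytotoxicity checked by sulforhodamine B staining in parallel wells.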

[9] = BSK_LPS_SRB: Viability Assessment in the BioMAP Diversity Plus: LPS Assay (AID 2283079); conditions: primary human HUVEC with PBMC;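 note: total protein by sulforhodamine B absorbance as a cytotoxicity measure; measured one day after compound addition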
Outline: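 SRB viability endpoint: cells fixed with 10% TCA, stained with 0.1% SRB, read at 560 nm, 24 h post-dose. HUVEC/PBMC co-culture; signal change in either direction scored relative to DMSO.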

Measured: AC50

E-selectin (Homo sapiens), sequence (P16581 whole entry, looked up): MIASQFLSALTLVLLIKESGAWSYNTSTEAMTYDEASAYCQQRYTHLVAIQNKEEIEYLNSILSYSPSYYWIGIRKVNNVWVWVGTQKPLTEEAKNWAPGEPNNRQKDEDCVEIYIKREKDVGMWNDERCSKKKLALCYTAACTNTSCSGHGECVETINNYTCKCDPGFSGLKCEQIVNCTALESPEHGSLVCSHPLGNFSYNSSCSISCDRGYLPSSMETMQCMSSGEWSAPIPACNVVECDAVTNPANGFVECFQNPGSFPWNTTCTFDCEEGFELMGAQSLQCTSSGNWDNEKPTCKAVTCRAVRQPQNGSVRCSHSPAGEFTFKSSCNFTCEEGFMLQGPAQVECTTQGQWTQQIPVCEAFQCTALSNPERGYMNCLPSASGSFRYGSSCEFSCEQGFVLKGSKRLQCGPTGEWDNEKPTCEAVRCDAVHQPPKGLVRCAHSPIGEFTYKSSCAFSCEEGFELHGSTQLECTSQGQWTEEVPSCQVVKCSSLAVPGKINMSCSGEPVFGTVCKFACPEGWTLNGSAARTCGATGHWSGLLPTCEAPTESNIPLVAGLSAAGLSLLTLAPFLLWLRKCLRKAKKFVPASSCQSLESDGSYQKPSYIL

CC(CCl)OP(=O)(OC(C)CCl)OC(C)CCl (configuration not stated)
inactive: [1] | [2] | [3] | [4] | [5] | [6] | CD40, CD40 (gene 958) | [7] | [8]

CC(=O)Nc1ccc(N=Nc2cc(C)ccc2O)cc1
inactive: [2] | [3] | [4] | [5] | [6] | CD40, CD40 (gene 958) | [7] | [8]
active: [1] 20 µM

O=P(O)(O)OCCC(F)(F)C(F)(F)C(F)(F)C(F)(F)C(F)(F)C(F)(F)F
inactive: [1] | [2] | [4] | [5] | [6] | CD40, CD40 (gene 958) | [7] | [8] | [9]
active: CD40, CD40 (gene 958) 0.823 µM

C#C[C@]1(O)CC[C@H]2[C@@H]3CCc4cc(OC)ccc4[C@H]3CC[C@@]21C
inactive: [4] | [7] | [8] | [9]
active: [1] 3.97 µM | [2] 5.41 µM | [3] 2.14 µM | [5] 7.71 µM | [6] 9.89 µM

C=C(C)C(=O)OCC(F)(F)C(F)(F)C(F)(F)C(F)(F)C(F)(F)C(F)(F)C(F)(F)F
active: [7] 0.0306 µM
inactive: [1] | [2] | [4] | [5] | [6] | CD40, CD40 (gene 958) | [7] | [8]

CCCCOCCOCCOC(=O)CCCCC(=O)OCCOCCOCCCC
active: [1] 2.19 µM
inactive: [2] | [3] | [4] | [5] | [6] | [7] | [8] | [9]

C=CC(F)(F)C(F)(F)C(F)(F)C(F)(F)C(F)(F)C(F)(F)C(F)(F)C(F)(F)C=C
inactive: [1] | [2] | [4] | [5] | [6] | CD40, CD40 (gene 958) | [7] | [8]

OCC(F)(F)C(F)(F)C(F)(F)F
inactive: [1] | [2] | [4] | [5] | [6] | CD40, CD40 (gene 958) | [7] | [8]

O=C(O)C(F)(F)C(F)(F)F
inactive: [1] | [2] | [4] | [5] | [6] | CD40, CD40 (gene 958) | [7] | [8]

Oc1ccc(Nc2ccccc2)cc1
active: [1] 5.84 µM | [3] 20 µM
inactive: [2] | [4] | [5] | [6] | [7] | [8]

O=C(O)C(F)(F)C(F)(F)C(F)(F)C(F)(F)C(F)(F)C(F)(F)C(F)(F)C(F)(F)C(F)(F)C(F)(F)C(F)(F)C(F)(F)C(F)(F)F
inactive: [1] | [2] | [4] | [5] | [6] | CD40, CD40 (gene 958) | [7] | [8]
active: [8] 2.24 µM

Cc1ccc(S(=O)(=O)OCC(F)(F)C(F)(F)C(F)(F)C(F)(F)C(F)(F)C(F)F)cc1
inactive: [1] | [2] | [4] | [5] | [6] | [7] | [8]
active: [5] 10.8 µM

CCc1c(Br)c(Br)c(Br)c(Br)c1Br
inactive: [1] | [2] | [3] | [4] | [5] | [6] | [7] | [8] | [9]

CO[Si](OC)(c1ccccc1)c1ccccc1
active: [2] 30.9 µM | [3] 30.1 µM | [4] 31.6 µM | [5] 31.3 µM | [6] 28.9 µM
inactive: [1] | [7] | [8]

CCc1ccc(C(c2ccc(CC)cc2)C(Cl)Cl)cc1
inactive: [6] | [7] | [8]
active: [1] 20 µM | [2] 13 µM | [3] 20 µM | [4] 10.1 µM | [5] 11.9 µM | CD40, CD40 (gene 958) 14.2 µM | [9] 25.1 µM

CCCCNc1ccccc1
inactive: [1] | [2] | [3] | [4] | [5] | [6] | CD40, CD40 (gene 958) | [7] | [8]

CS(C)(=O)=O
inactive: [1] | [2] | [3] | [4] | [5] | [6] | [7] | [8] | [9]

C=CC/C=C/C/C=C/C/C=C/C
inactive: [1] | [2] | [3] | [4] | [5] | [6] | CD40, CD40 (gene 958) | [7] | [8]

CCCCCCOC(=O)c1ccccc1O
inactive: [1] | [2] | [4] | [5] | [6]
active: [4] 32.8 µM | [7] 38.1 µM and 44.8 µM | [8] 41.9 µM and 38.9 µM

CC(C)(C)C(=O)CC(=O)C(F)(F)C(F)(F)C(F)(F)F
inactive: [1] | [2] | [4] | [5] | [6] | CD40, CD40 (gene 958) | [7] | [8] | [9]

CCCCCCCOC(=O)c1ccccc1C(=O)OCCCCCCC
inactive: [1] | [2] | [3] | [4] | [5] | [6] | CD40, CD40 (gene 958) | [7] | [8]

FC(F)(F)C(F)(F)C(F)(F)C(F)(F)C(F)(F)C(F)(F)C(F)(F)I
active: [5] 0.244 µM
inactive: [1] | [2] | [4] | [5] | [6] | [7] | [8] | [9]

CCCCCCCCCCCCCCCC[N+](C)(C)Cc1ccccc1
active: [1] 3.72 µM | [2] 1.9 µM | [3] 1.02 µM | [4] 3.15 µM | [5] 1.76 µM | [6] 2.39 µM | CD40, CD40 (gene 958) 13 µM | [7] 4.01 µM | [8] 5.25 µM

C=CC(=O)OCC(F)(F)C(F)(F)C(F)(F)C(F)(F)C(F)(F)C(F)(F)C(F)(F)F
inactive: [1] | [2] | [4] | [5] | [6] | CD40, CD40 (gene 958) | [7] | [8]

O=C(O)C(F)(OC(F)(F)C(F)(OC(F)(F)C(F)(F)C(F)(F)F)C(F)(F)F)C(F)(F)F (configuration not stated)
inactive: [1] | [2] | [4] | [5] | [6] | CD40, CD40 (gene 958) | [7] | [8]

CCCCCCC(C)OC(=O)CCCCC(=O)OC(C)CCCCCC (configuration not stated)
inactive: [1] | [2] | [3] | [4] | [5] | [6] | CD40, CD40 (gene 958) | [7] | [8]

O=C(Cl)C(F)(F)C(F)(F)C(F)(F)C(F)(F)C(F)(F)C(F)(F)C(F)(F)C(F)(F)F
active: [2] 45.7 µM and 50.2 µM and 49.8 µM | [4] 54.5 µM and 53.2 µM | [5] 43.6 µM and 47.6 µM and 54.8 µM | [7] 50.4 µM | [8] 51.2 µM
inactive: [1] | [4] | [6] | [7] | [8]

O=C(O)C=C(C(F)(F)F)C(F)(F)F
active: [5] 8.2 µM
inactive: [1] | [2] | [4] | [5] | [6] | [7] | [8]

FC(F)(F)C(F)(F)C(F)(F)C(F)(F)CCI
inactive: [1] | [2] | [4] | [5] | [6] | CD40, CD40 (gene 958) | [7] | [8]

CCN(CC)c1ccc2c(C)cc(=O)oc2c1
inactive: [1] | [2] | [3] | [4] | [5] | [6] | CD40, CD40 (gene 958) | [7] | [8]

O=C(CC(=O)C(F)(F)C(F)(F)F)C(F)(F)F
inactive: [1] | [2] | [4] | [5] | [6] | CD40, CD40 (gene 958) | [7] | [8]

O=C(O)C(F)(F)C(F)(F)C(F)(F)C(F)(F)F
inactive: [1] | [2] | [4] | [5] | [6] | CD40, CD40 (gene 958) | [7] | [8]

Nc1ccc([N+](=O)[O-])cc1O
inactive: [1] | [2] | [3] | [4] | [5] | [6] | CD40, CD40 (gene 958) | [7] | [8]

O[Si](c1ccccc1)(c1ccccc1)c1ccccc1
inactive: [1] | [4] | [6] | [7] | [8]
active: [2] 10.3 µM | [3] 20 µM | [5] 6.74 µM | CD40, CD40 (gene 958) 24.4 µM | [9] 28.6 µM
